This passage reports Potency and activity change, negative = inhibition results from PubChem BioAssay AID1745845 (National Center for Advancing Translational Sciences (NCATS), 2022).

SMILES strings stand for the structures. About 2,600 (0.72%) of roughly 360,000 compounds were called active. Another 5% or so got no clear call; they are omitted. The call rests on the fitted dose curve; in most records, active means well fitted inhibition curve with a large enough effect; inconclusive means small, poorly fitted or top-dose-only effect; inactive means no such curve, though single readings can be large or run the other way. The list comes from a sample in which actives are over-represented; it also holds similar structures and randomly drawn compounds. A call without a number means that no potency is given here.
Potency means the concentration at half of the fitted maximal effect.

The experiment can be described thus: Primary qHTS for Inhibitors of ATXN expression. Further: nearly all actives have a fitted effect of over 55% in size. As to conditions: HEK-293 ATXN2-luciferase reporter, luminescence, 24 h; series mostly up to 57 µM. The method, boiled down:
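ATXN2-luciferase reporter cells (luciferase flanked by upstream and downstream ATXN2 gene portions) were treated 24 h at 37 °C with compounds at up to 57 uM. SteadyGlo luminescence gave expression; GF-AFC fluorescence gave viability.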
As to `CC(C)(C)OC(=O)N1CCC(c2c(C(=O)Nc3ccc4c(c3)OCO4)cnn2-c2ccccc2)CC1`, the Potency result is “inactive”.

For `CCN(CC)CCNC(=O)c1cc(S(C)(=O)=O)ccc1OC`, the Potency entry was “inactive”.

For the compound `CCOc1ccc(NC(=O)Cn2c(C)ccc(C#N)c2=O)cc1`, the Potency result is “inactive”.

Turning to `O=[N+]([O-])c1ccccc1/C=C/CN1CCC(O)CC1`, the Potency result was “inactive”.

In the case of `CN(C)CCCN(C(=O)c1ccc(S(=O)(=O)N2CCCCCC2)cc1)c1nc2ccc(Br)cc2s1`, the Potency is 31.6 µM (active).

For the compound `CN(C)CCN(C(=O)C1=COCCO1)c1nc2ccc(Cl)cc2s1`, the Potency result is “inactive”.

For the compound `CC(=O)c1ccc(-c2cnc3c(NC=O)cc(-c4cccc(NS(C)(=O)=O)c4)cn23)cc1`, the Potency result is “inactive”.

In the case of `COc1ccc(-c2ccc(CN3C(CC(C)C)C(=O)N(Cc4cn(CC5CCCCC5)nn4)CCS3(=O)=O)cc2)cc1` (centres undefined), the Potency result was “inactive”.

For the compound `CCN(CCCNC(=O)CSc1cc(=O)n(C)c2cc(Cl)ccc12)c1cccc(C)c1`, the Potency entry was “inactive”.

Take `COc1ccc(NC(=O)C2CCCN(S(=O)(=O)c3c(C)[nH]c(=O)[nH]c3=O)C2)c(OC)c1` (centres undefined): the Potency entry was “inactive”.

Consider `Oc1c(Cl)cc(Cl)c(Cl)c1Cc1c(O)c(Cl)cc(Cl)c1Cl`, for which the Potency is 28.2 µM (active).

As for `COc1ccccc1OCCCn1c(-c2ccc(Cl)cc2)nc2ccccc2c1=O`, the Potency entry is “inactive”.

On to `O=C(CCN1CCN(C/C=C/c2ccccc2)CC1)Nc1ccccc1Cl`, for which the Potency entry is “inactive”.

As to `C=CCn1c(C)cc(C2=NNC(=NCC)SC2)c1C`, the Potency is 0.447 µM (active).

Consider `C/C(=N\NC(=O)c1ccccc1F)c1ccccn1`, for which the Potency was 3.98 µM (active).

For `O=C(NC1CCCC1)C1c2ccccc2OCC(=O)N1CC(F)(F)F` (centres undefined), the Potency result is “inactive”.

In the case of `COc1cccc(CNCCSc2nnnn2C)c1OCc1ccccc1Cl`, the Potency entry is “inactive”.

Regarding `CCCCCCCCn1c2c(c(=N)c3c1CCC3)CCCC2`, the Potency was 0.891 µM (active).

As for `NCC[C@H](O)C(=O)N[C@@H]1C[C@H](N)[C@@H](O[C@H]2O[C@H](CN)[C@@H](O)[C@H](O)[C@@H]2O)[C@H](O)[C@@H]1O[C@H]1O[C@H](CO)[C@@H](O)[C@H](N)[C@@H]1O`, the activity change, negative = inhibition was 0.946% [at 0.709 µM] (inactive).

As to `CCC(=O)N1CCc2cc(Br)cc(S(=O)(=O)CCC(=O)NCc3ccccc3OC)c21`, the Potency result is “inactive”.

In the case of `CCc1nc2ccc(C(=O)N(C)CCN(C)C)cn2c1N(CC)CCOC`, the Potency result was “inactive”.

As for `CCOc1ccccc1CNC(=O)c1ccc(-n2c(C)cc3c2CCC(C)C3)cc1` (centres undefined), the Potency entry is “inactive”.

Consider `COc1ccccc1-n1nnnc1SCC(=O)NC(=O)Cc1ccccc1`, for which the Potency result is “inactive”.

Consider `O=C(Nc1nnc(-c2ccccc2F)s1)c1ccccc1F`, for which the Potency entry is “inactive”.

`O=C(NCCc1ccccc1)C(=O)NCC(c1ccco1)S(=O)(=O)c1ccccc1` (centres undefined): the Potency entry was “inactive”.

With `CN(C)CCNC(=O)c1ccc(Cl)c2cc3ccccc3nc12`, the Potency was 8.91 µM (active).

For the compound `Cc1ccc(C)c(N2CCN(C(=O)CCCCCn3c(=S)[nH]c4ccc(N5CCOCC5)cc4c3=O)CC2)c1`, the Potency is 2.82 µM (active).

For `CCOC(=O)c1ccc(-c2ccc3ncnc(N(C)Cc4sccc4C)c3c2)o1`, the Potency entry was “inactive”.

Consider `CCOc1ccc(CCNC(=O)c2cc3c(=O)n(C)c4ccccc4c3n2C)cc1`, for which the Potency result is “inactive”.

Consider `CS(=O)(=O)N1CCN(C(=O)c2cc3ccccc3oc2=O)CC1`, for which the Potency result was “inactive”.

Consider `COc1ccc(-c2noc(CSc3nnc(-c4ccccc4)n3-c3ccc(F)cc3)n2)c(OC)c1`, for which the Potency entry was “inactive”.

As to `CC(O)CNCCOc1cccc(Oc2ccccc2)c1` (centres undefined), the Potency result was “inactive”.

Consider `Cc1ccc(C)c(N2CCN(C(=O)C3CCC(CNS(=O)(=O)c4cccs4)CC3)CC2)c1` (centres undefined), for which the Potency entry is “inactive”.

For `O=C(N/N=C/c1ccccn1)C12CC3CC(CC(C3)C1)C2`, the Potency result was “inactive”.

Consider `O=C1CC(c2nnc(Cc3ccc(Cl)cc3)o2)CN1c1ccccc1` (centres undefined), for which the Potency result is “inactive”.

For `Cc1cccc(C)c1NC(=O)c1ccc(N)cc1`, the Potency entry is “inactive”.

With `Cc1cc2ccccc2n1CCNC(=O)c1ccc(F)cc1`, the Potency result was “inactive”.

With `Cc1cc(-n2nc(C)cc2C)n2ncc(-c3ccccc3)c2n1`, the Potency result was “inactive”.

With `COc1cc2c(cc1OC)CN(CC(=O)Nc1ccc(F)cc1)CC2`, the Potency result is “inactive”.

Consider `COC(=O)c1ccc2nc(-c3ccc(OC)c(OC)c3)c(Cc3ccccc3)n2c1`, for which the Potency entry is “inactive”.

Consider `Cc1ccc(CN2CCCn3nc(C(=O)NCc4ccccc4Cl)cc3C2=O)cc1`, for which the Potency result was “inactive”.

Regarding `COc1ccc(S(=O)(=O)NCCSc2nnnn2-c2ccccc2)cc1`, the Potency result was “inactive”.

Take `COc1ccc(C2CC(c3ccccc3)=NN2C(=O)c2ccc(Cl)c([N+](=O)[O-])c2)cc1` (centres undefined): the Potency was 28.2 µM (active).

Turning to `COc1ccccc1CNC(=O)CS(=O)(=O)c1cccc2nsnc12`, the Potency result was “inactive”.

Take `COc1ccccc1CNC(=O)C(=O)NCC(c1cccs1)S(=O)(=O)c1cccs1` (centres undefined): the Potency entry was “inactive”.

As to `COc1ccc(CS(=O)/C(Cl)=C(/Cl)C(=O)Nc2ccc(OC)nc2)cc1` (centres undefined), the Potency is 2.12 µM (active).

`C/C(=N\NC(=O)Cc1ccc(Cl)cc1)c1ccccn1`: the Potency is 3.16 µM (active).

For the compound `COc1cccc(CNCCc2c[nH]c3ccccc23)c1OCc1ccccc1F`, the Potency was 20 µM (active).

Regarding `CCc1ccc(Nc2nn3c(=O)c4cc5c(cc4nc3s2)OCO5)cc1`, the Potency result was “inactive”.

Take `COC(=O)/C=C(/C)N`: the Potency entry was “inactive”.

As for `O=C(NCCCn1ccnc1)c1ccccc1F`, the Potency result is “inactive”.

As to `CCc1c2c(nc3ccc(O)cc13)-c1cc3c(c(=O)n1C2)COC(=O)[C@]3(O)CC`, the Potency is 0.0061 µM (active).

Regarding `O=C(COc1ccc(Cl)cc1Cl)N/N=C/c1ccccn1`, the Potency entry was “inactive”.

`CCS(=O)(=O)N1CCc2cc(C(=O)NCc3ccc(OC)cc3)ccc21`: the Potency result was “inactive”.

As to `COC(=O)c1sc(NC(=S)NC(=O)c2ccc(C)cc2)nc1C`, the Potency entry is “inactive”.

As to `CCCN1CCN(CCCNC(=O)Cn2nc(CC)n3c(cc4occc43)c2=O)CC1`, the Potency entry was “inactive”.

Take `CC(C)CC[n+]1ccn(C2=C([O-])c3ccccc3C(=O)/C2=N\S(=O)(=O)c2ccccc2)c1`: the Potency is 31.6 µM (active).

On to `Fc1ccc2[nH]c3c(N4CCSCC4)ncnc3c2c1`, for which the Potency is 15.8 µM (active).

For the compound `Cc1cc(Nc2cccc(C(F)(F)F)c2)nc2ccc(NC(=O)c3ccc(=O)[nH]c3)cc12`, the Potency result was “inactive”.
